Reference: PubChem BioAssay (NCI)
This is part of a sample that, as a whole, favours compounds with a hit. Of some 79,000 tested, about 15% had one in any assay. Activity calls are given as the source filed them. No stated cut-off is given here; in the data, active means growth inhibition above about 70%; inactive means the rest.

Experiments:
[1] = NCI Yeast Anticancer Drug Screen. Data for the rad52 strain (AID 147);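 further: 0% = growth of vehicle-treated control cultures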; details: S. cerevisiae rad52 mutant growth inhibition, active compounds read high
Outline: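 Inhibition of yeast growth, referenced to vehicle controls, was the measured output for a strain with defective DNA damage repair.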

[2] = NCI Yeast Anticancer Drug Screen. Data for the wt1 strain (AID 149);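 further: 0% = growth of vehicle-treated wt1 cultures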; details: S. cerevisiae wt1 strain (SPY 50644) growth inhibition, active compounds read high
Outline: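 wt1 yeast, compound-treated; % growth inhibition vs vehicle control.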

[3] = NCI Yeast Anticancer Drug Screen. Data for the rad50EPP+ strain (AID 151);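 further: 0% = growth of vehicle-treated control cultures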; details: S. cerevisiae rad50 mutant strain, active compounds read high
Outline: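 Genetically defined yeast (rad50EPP+, DNA damage repair alteration) is grown with compound, and inhibition of growth is expressed relative to vehicle-treated controls.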

[4] = NCI Yeast Anticancer Drug Screen. Data for the mgt1 strain (AID 153); details: S. cerevisiae mgt1 mutant growth inhibition, active compounds read high
Outline: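 In the mgt1 strain, test compounds were added and growth inhibition was determined relative to vehicle-treated controls.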

[5] = NCI Yeast Anticancer Drug Screen. Data for the rad50 strain (AID 155);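 further: 0% = growth of vehicle-only cultures of the same strain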; details: S. cerevisiae rad50 strain growth inhibition, active compounds read high
Outline: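 Genetically altered yeast (DNA repair pathway); compound treatment; growth inhibition vs vehicle ctrl.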

[6] = NCI Yeast Anticancer Drug Screen. Data for the mec2-1 strain (AID 157); details: S. cerevisiae mec2-1 strain, active compounds read high
Outline: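 Each compound was tested on mec2-1 yeast, a strain altered in DNA damage repair or cell cycle control. Growth inhibition is reported relative to vehicle.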

[7] = NCI Yeast Anticancer Drug Screen. Data for the rad14 strain (AID 159);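 further: 0% = growth of vehicle-treated control cultures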; details: S. cerevisiae rad14 strain growth inhibition, active compounds read high
Outline: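 Test compounds were applied to a repair-deficient yeast strain. Its growth was then compared with that of cultures given vehicle alone, and inhibition was expressed relative to those controls.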

[8] = NCI Yeast Anticancer Drug Screen. Data for the sgs1 mgt1 strain (AID 161);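 further: 0% = growth of cultures given vehicle only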; details: S. cerevisiae sgs1 mgt1 strain, active compounds read high
Outline: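 Inhibition of yeast growth, normalised to vehicle-treated controls, is reported for a strain bearing genetic alterations in DNA damage repair.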

[9] = NCI Yeast Anticancer Drug Screen. Data for the cln2 rad14 strain (AID 165);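 further: 0% = growth equal to vehicle treated cultures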; details: S. cerevisiae cln2 rad14 strain, active compounds read high
Outline: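 Test compounds were added to cln2 rad14 yeast cultures; inhibition of growth was then determined by comparison with vehicle treatment.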

[10] = NCI Yeast Anticancer Drug Screen. Data for the bub3 strain (AID 167); details: S. cerevisiae bub3 mutant strain, active compounds read high
Outline: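 Yeast carrying a defined mutation is treated with each compound, and growth is compared with that of vehicle-exposed cells to give inhibition.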

[11] = NCI Yeast Anticancer Drug Screen. Data for the wt2 strain (AID 169);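 further: 0% = growth of vehicle-treated yeast cultures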; details: S. cerevisiae wt2 strain growth inhibition, active compounds read high
Outline: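 The panel's yeast strains carry defined changes in DNA repair or cell cycle genes. Each strain is grown with compound, and growth loss is scored relative to vehicle.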

[12] = NCI Yeast Anticancer Drug Screen. Data for the mlh1 strain (AID 171);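 further: 0% = growth of vehicle-treated control cultures of the same strain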; details: S. cerevisiae mlh1 strain growth inhibition, active compounds read high
Outline: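 Inhibition values reflect reduced yeast growth in the presence of compound, referenced to vehicle controls, using a strain chosen for its alteration in DNA repair or cell cycle control.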

[13] = NCI Yeast Anticancer Drug Screen. Data for the mlh1 rad18 strain (AID 175); details: S. cerevisiae mlh1 rad18 strain growth inhibition, active compounds read high
Outline: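 Inhibition values reflect reduced growth of mutant yeast versus vehicle-treated controls following compound exposure; the mutations affect DNA damage repair.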

[14] = NCI Yeast Anticancer Drug Screen. Data for the rad18 strain (AID 177); details: S. cerevisiae rad18 mutant growth inhibition, active compounds read high
Outline: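 Steps: expose repair-mutant yeast to compound; measure growth; express as inhibition relative to vehicle control.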

[15] = NCI Yeast Anticancer Drug Screen. Data for the sgs1 strain (AID 173);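 further: 0% = growth of vehicle-only control cultures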; details: S. cerevisiae sgs1 mutant, active compounds read high
Outline: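 Vehicle-treated cultures served as reference for growth inhibition of a yeast strain altered in DNA damage repair or cell cycle control after compound exposure.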

[16] = at 5.0 µM (retest, dose inferred, filed as 0.5)
[17] = at 50.0 µM (retest, dose inferred, filed as 5.0)

Measured: growth inhibition

c1ccc(-c2cc(C3CO3)c3ccccc3n2)cc1 (stereo unspecified)
active: [1]; at 33.0 µM 70% | [1]; at 100.0 µM 98% | [2]; at 100.0 µM 96% | [4]; at 100.0 µM 99% | [5]; at 50.0 µM 90.7% | [5]; at 100.0 µM 98% | [6]; at 50.0 µM 74.5% | [6]; at 100.0 µM 98% | [7]; at 100.0 µM 97% | [8]; [17] 80% | [8]; at 50.0 µM 95.5% | [10]; at 50.0 µM 93.2% | [10]; at 100.0 µM 99% | [11]; at 33.0 µM 77% | [11]; at 100.0 µM 99% | [12]; at 33.0 µM 73% | [12]; at 100.0 µM 99% | [13]; at 50.0 µM 95.8% | [14]; at 33.0 µM 89% | [14]; at 100.0 µM 97%
inactive: [1]; at 1.2 µM -1% | [1]; at 3.7 µM 5% | [1]; at 11.0 µM 19% | [2]; at 1.2 µM -1% | [2]; at 3.7 µM -3% | [2]; at 11.0 µM -5% | [2]; at 33.0 µM 2% | [3]; at 1.2 µM 2% | [3]; at 3.7 µM 6% | [3]; at 11.0 µM 24% | [3]; at 33.0 µM 46% | [3]; at 100.0 µM 68% | [4]; at 1.2 µM -2% | [4]; at 3.7 µM -4% | [4]; at 11.0 µM 1% | [4]; at 33.0 µM 69% | [5]; at 1.2 µM -4% | [5]; at 3.7 µM 1% | [5]; [16] -14% | [5]; at 11.0 µM -4% | [5]; at 33.0 µM 36% | [5]; [17] 15% | [6]; at 1.2 µM -3% | [6]; at 3.7 µM -1% | [6]; [16] -28% | [6]; at 11.0 µM -4% | [6]; at 33.0 µM 7% | [6]; [17] 35% | [7]; at 1.2 µM -4% | [7]; at 3.7 µM -4% | [7]; at 11.0 µM 1% | [7]; at 33.0 µM 25% | [8]; [16] -1% | [9]; [16] -29% | [9]; [17] 28% | [9]; at 50.0 µM 66.5% | [10]; at 1.2 µM 2% | [10]; at 3.7 µM -1% | [10]; [16] 8% | [10]; at 11.0 µM 10% | [10]; at 33.0 µM 41% | [10]; [17] 31% | [11]; at 1.2 µM -1% | [11]; at 3.7 µM 1% | [11]; at 11.0 µM 12% | [12]; at 1.2 µM -1% | [12]; at 3.7 µM -1% | [12]; at 11.0 µM 6% | [13]; [16] -17% | [13]; [17] 69% | [14]; at 1.2 µM 2% | [14]; at 3.7 µM 11% | [14]; at 11.0 µM 53%

O=C(O)CNC(c1ccccc1)(c1ccccc1)c1ccccc1
active: [1]; at 33.0 µM 92% | [1]; at 100.0 µM 98% | [2]; at 33.0 µM 83% | [2]; at 100.0 µM 97% | [4]; at 33.0 µM 87% | [4]; at 100.0 µM 96% | [5]; at 33.0 µM 87% | [5]; [17] 97% | [5]; at 50.0 µM 86.3% | [5]; at 100.0 µM 96% | [6]; at 33.0 µM 91% | [6]; [17] 91% | [6]; at 50.0 µM 90% | [6]; at 100.0 µM 99% | [7]; at 33.0 µM 90% | [7]; at 100.0 µM 98% | [8]; [17] 98% | [8]; at 50.0 µM 90.8% | [9]; [17] 99% | [9]; at 50.0 µM 86.3% | [10]; at 33.0 µM 94% | [10]; [17] 97% | [10]; at 50.0 µM 90.7% | [10]; at 100.0 µM 98% | [11]; at 33.0 µM 82% | [11]; at 100.0 µM 98% | [12]; at 33.0 µM 82% | [12]; at 100.0 µM 97% | [15]; at 33.0 µM 89% | [15]; at 100.0 µM 97% | [13]; [17] 91% | [13]; at 50.0 µM 89.9% | [14]; at 33.0 µM 89% | [14]; at 100.0 µM 97%
inactive: [1]; at 1.2 µM -9% | [1]; at 3.7 µM -2% | [1]; at 11.0 µM -2% | [2]; at 1.2 µM -15% | [2]; at 3.7 µM -9% | [2]; at 11.0 µM -25% | [3]; at 1.2 µM 11% | [3]; at 3.7 µM 4% | [3]; at 11.0 µM -6% | [3]; at 33.0 µM -3% | [3]; at 100.0 µM -5% | [4]; at 1.2 µM 19% | [4]; at 3.7 µM 13% | [4]; at 11.0 µM 16% | [5]; at 1.2 µM -10% | [5]; at 3.7 µM -2% | [5]; [16] 43% | [5]; at 11.0 µM -2% | [6]; at 1.2 µM -1% | [6]; at 3.7 µM 12% | [6]; [16] 35% | [6]; at 11.0 µM 6% | [7]; at 1.2 µM -2% | [7]; at 3.7 µM -6% | [7]; at 11.0 µM -6% | [8]; [16] 2% | [9]; [16] 18% | [10]; at 1.2 µM -5% | [10]; at 3.7 µM 13% | [10]; [16] -8% | [10]; at 11.0 µM 24% | [11]; at 1.2 µM -27% | [11]; at 3.7 µM -20% | [11]; at 11.0 µM -9% | [12]; at 1.2 µM -32% | [12]; at 3.7 µM -29% | [12]; at 11.0 µM -20% | [15]; at 1.2 µM 3% | [15]; at 3.7 µM 3% | [15]; at 11.0 µM 5% | [13]; [16] 37% | [14]; at 1.2 µM -5% | [14]; at 3.7 µM -6% | [14]; at 11.0 µM -4%
